Consider 99 compounds from ChEMBL document CHEMBL3988442, “University of Dundee, Small-Polar-MMV Screening Library” (2021).

Hit rate of the full screen: of about 53,000 compounds, about 900 (1.7%) showed an effect of 50% or more. The sample as a whole holds a higher share of strong results than the screen did.

The subject of this test is Mycobacterium tuberculosis. In words: Cornell - Phenotypic assay to identify agents that inhibit growth of Mycobacterium tuberculosis. The arrangement: scale not given: direction of the effect not stated beside the values. The conditions noted are these: 10 mM as filed; unlikely as a test dose. It is filed as functional.
Take `CCn1ncc(CN2CCC(c3ncc(Cl)cc3S(C)(=O)=O)CC2)c1C`: the “Percent Effect” value was 50.49%.
As for `COCC(=O)Nc1nccn1Cc1ccc(Br)cc1`, the figure is 26.85%; as for `Cc1ccc2c(n1)N(Cc1cccnc1)CCN(C(=O)C1CC=CC1)C2`, 30.61%.
Consider `CO[C@H]1CCN(Cc2nccs2)C[C@@H]1Cc1ccccc1`, for which the “Percent Effect” value was found to be 32.3%.
Take `CCC(CO)(CO)NC(=O)C1CCC(=O)N(CCc2ccccc2)C1` (centres undefined): the “Percent Effect” value is recorded as 9.017%.
For the compound `CC(=O)c1ccc(Nc2nc(N)nc3c2nc(C)n3C)cc1`, the “Percent Effect” value amounted to 11.87%.
`COCCOc1ncccc1CNCc1c(C)nn(C)c1N(C)C`: the “Percent Effect” value was found to be 87.98%.
The figure for `O=C(C[C@@H]1COC[C@H]2CN(Cc3ccc(F)cc3)C[C@@H]12)N1CCCC1.O=C(O)C(F)(F)F` is -5.358%; for `COc1ccc(OC)c(C2CCN(C3CCOCC3)C2)c1` (centres undefined) it is -54.14%.
As for `Fc1ccccc1CN1CCCN(c2ccc3cc[nH]c3n2)CC1`, the figure is 55.73%; as for `CCc1cnc(N2CC[C@H]3[C@@H]2CCC(=O)N3c2ccccc2)nc1.O=C(O)C(F)(F)F`, -28.43%.
As for `Cc1nn(C)c(N(C)C)c1CNC(C)c1cccc(OC(C)C)c1` (centres undefined), the “Percent Effect” value is recorded as 54.17%.
As for `Cn1cc(CNc2nc3cc(Cl)ccc3n2C)cn1`, the figure is 16.71%; as for `Cc1cccc(CN2CCC3(CCN(Cc4ccccn4)C3)C2=O)c1.O=C(O)C(F)(F)F.O=C(O)C(F)(F)F` (centres undefined), 1.967%; as for `O=C(NCc1ccco1)[C@H]1C[C@@H]2CCN(c3ncccn3)C[C@H]2O1.O=C(O)C(F)(F)F`, 33.78%.
Regarding `COCCOCCCNC(=O)c1cc(Cl)cc2cccnc12`, the “Percent Effect” value worked out at 14.25%.
As for `N#Cc1cccc(NC2CC(=O)N(CCCc3ccccc3)C2)n1` (centres undefined), the figure is 2.519%.
As for `CCC(=O)N1CCCCC[C@@H]2[C@@H]1[C@H](c1cccc(F)c1)CN2C`, the figure is -24.01%.
As for `CCCc1cncnc1N1CCC(NCc2cc3ccccc3[nH]2)CC1`, the figure is 109.8%; as for `CC(=O)N1CCC(Cc2cnc(Nc3cc(C)on3)cn2)CC1`, -2.54%.
On to `Cl.NC(CC1CCCC1)c1ccccc1` (centres undefined), for which the “Percent Effect” value is listed as 23.09%.
`CC(C)NC(=O)N1CCN(Cc2ccccn2)CC2(CC(=O)N(C)C2)C1.O=C(O)C(F)(F)F.O=C(O)C(F)(F)F` (centres undefined): the “Percent Effect” value was found to be -0.1639%.
The figure for `COc1ccc(C2CC(=O)Nc3nc(N4CCOCC4)sc32)cc1` (centres undefined) is 22.64%.
The figure for `Cc1ccc(-c2nnc(C(C)NCCn3cc(C)cn3)o2)cc1` (centres undefined) is -4.1%; for `O=C(NCCn1ccnc1)N1CCN(c2nccs2)CC1` it is -3.95%.
The figure for `CCCS(=O)(=O)N1CCC2(CC1)CN(CC1CCOC1)c1ccccc12.O=C(O)C(F)(F)F` (centres undefined) is 53.88%; for `COc1cccc(-c2noc3c2CN(c2ncnc4c2CCC4)CC3)c1` it is 35.28%.
For the compound `CN(C)S(=O)(=O)NC1CC(=O)N(c2ccccc2Cl)C1` (centres undefined), the “Percent Effect” value is on record as 14.57%.
For the compound `C[S+]([O-])c1nncn1CC(=O)c1cccc(Cl)c1` (centres undefined), the “Percent Effect” value is given as 12.76%.
As for `CN1CCCC(c2ccc(N3CCOCC3)cn2)C1.Cl` (centres undefined), the figure is 35.11%; as for `CC(=O)c1nn(-c2ccccc2Cl)c(C)c1C(C)=O`, 14.3%; as for `COCC(=O)N1C[C@@H](c2cccc(F)c2)[C@H]2[C@H]1CCCCCN2C(C)=O`, -30.92%.
In the case of `CN1CCCc2cc(-c3cncn3CC(=O)NC(C)(C)C)ccc21.Cl`, the “Percent Effect” value stood at 13.27%.
On to `CC(C)(C)c1nc(CN(CCO)Cc2cc(Br)ccc2F)no1`, for which the “Percent Effect” value came to 21.92%.
As for `Cc1ccsc1CN(Cc1ccccn1)CC(C)C`, the figure is -11.16%; as for `CC(C)c1n[nH]c(C(=O)Nc2ccnn2C(C)C)c1Br`, -19.54%.
As for `COc1ccc(Cl)cc1-c1nc(N)nc(N(C)C)n1`, the figure is 31.47%.
Take `N#Cc1nccnc1N1CCC(CSc2ccccc2)C1` (centres undefined): the “Percent Effect” value stood at 53.28%.
As for `O=C(C1CCC1)N1C[C@@H]2CCN(c3cccnc3)C[C@@H]2C1.O=C(O)C(F)(F)F`, the figure is -17.68%; as for `CCOc1ccc(Cc2c(O)nc(SC)n(-c3ccccc3)c2=O)cc1`, 8.957%; as for `FC1(F)CCN(Cc2ccncc2)CC12CCN(c1cccnc1)C2.O=C(O)C(F)(F)F.O=C(O)C(F)(F)F.O=C(O)C(F)(F)F` (centres undefined), 6.416%.
In the case of `CCN(Cc1cccs1)S(=O)(=O)N(C)C(C)C`, the “Percent Effect” value came out at 30.52%.
As for `O=C(c1ccc[nH]1)N1CCOCC2(C1)CN(c1ccccc1)C(=O)CO2` (centres undefined), the figure is 34.74%; as for `Cc1cc(NCc2cccc(C#N)c2)ccc1C(=O)N(C)C`, 22.32%; as for `Cc1nc(C)c(C(C)NCc2c(C)nn(CC(C)C)c2N(C)C)s1` (centres undefined), 102.6%.
The figure for `COCCC(=O)N1CCCC([C@@H]2C[C@H](C(F)F)n3ncnc3N2)C1` (some centres undefined) is 3.93%; for `c1cc2n(n1)CC(CNCc1ccc(OC3CCCC3)nc1)CN2` (centres undefined) it is -62.66%.
As for `Fc1ccc(OC2CCN(CCn3cncn3)CC2)cc1`, the figure is 21.61%; as for `CCOc1cccc2c1OCC(C(=O)NS(=O)(=O)c1ccc(Cl)cc1)=C2`, 104.6983%; as for `Cc1[nH]ncc1CCCNC(=O)Nc1ccc(F)cc1`, -28.46%.
As for `Cc1cnn(CC2CCCCN2C(=O)c2ccc3nncn3c2)c1` (centres undefined), the “Percent Effect” value is -11.21%.
The figure for `COCCNc1ccc(CC2CCCN(C3CCCC3)C2)nn1` (centres undefined) is 39.43%; for `CN(C)c1nc2c(c(N3CCc4ccccc4C3)n1)CCNC2` it is 60.07%.
For the compound `CCc1nc(CNc2nc3c(s2)c(C)nn3C)cs1`, the “Percent Effect” value is listed as 82.51%.
The figure for `CC(C)n1nccc1NC(=O)CN1CCc2sccc2C1` is 2.695%; for `CC(C)Cc1cc(NC(=O)c2n[nH]c3ccccc23)n(C)n1` it is 15.6%.
As to `Cc1ccccc1NC1CCN(C(=O)CCc2ccco2)CC1`, the “Percent Effect” value worked out at 50.28%.
Regarding `COc1ccc(CN2CCC3(CC(C(=O)NCC(C)C)=NO3)C2)cc1` (centres undefined), the “Percent Effect” value is 19.34%.
The figure for `CC(C)(Oc1ccc(F)cc1)C(=O)NCc1ccco1` is 22.85%.
The figure for `COCCC1(CNC(=O)Nc2ccc(-n3cccn3)cc2)CCC1` is 21.41%; for `CN(CCS(=O)(=O)c1cc(Cl)ccc1Cl)CC(=O)Nc1cccc(F)c1` it is 108.9%.
As for `c1cc(CN2CCCC(c3ccnc4nccn34)C2)ccn1` (centres undefined), the figure is 21.25%.
Consider `Fc1ccccc1CN1CCC[C@H](Cn2nnc(-c3cccs3)n2)C1`, for which the “Percent Effect” value is recorded as 35.5%.
The figure for `Cc1nc(C2CCCNC2)cc(N(C)CCc2ccccc2)n1` (centres undefined) is 0.6184%; for `COc1cc(C(=O)NS(=O)(=O)c2cccc(C#N)c2)ccc1C` it is 15.37%.
The figure for `CCN1CCc2nc(N3CCOCC3)nc(NC(C)C)c2C1` is 16.58%; for `CCOCC(=O)Nc1nccn1Cc1ccc(Br)cc1` it is 58.9%; for `CNC(=O)Cn1ccc2ccc(NC(=O)C(C)C)cc21` it is 6.028%.
As for `C1CC(CN2C[C@@H]3C[C@@H](c4nnc(C5CC5)o4)O[C@@H]3C2)C1`, the figure is -19.97%; as for `O=C(NCCCN1CCCCC1)c1ccc(-n2ccc3ccccc32)s1`, 59.15%.
Consider `c1ccc2oc(CCCN3CCCC3Cn3cncn3)nc2c1` (centres undefined), for which the “Percent Effect” value was 23.86%.
As for `Cc1cnc(C(=O)N2CCC3(CCN3Cc3ccc(F)cc3)C2)cn1.O=C(O)C(F)(F)F` (centres undefined), the figure is -0.7224%.
The figure for `O=C(c1cc(COc2ccc3c(c2)OCO3)[nH]n1)N1CCCO1` is 80.32%; for `CC(C)OCCC(=O)NCCc1csc(N2CCCC2)n1` it is -16.85%.
As for `CN1CC2(CCCN(CCOCc3ccccc3)C2)OC1=O` (centres undefined), the figure is 17.75%.
Regarding `CN1CCCC(c2cccc(CCC(N)=O)n2)C1` (centres undefined), the “Percent Effect” value is -6.826%.
As for `O=C(Nc1ccc(OCc2cccc(F)c2)c(F)c1)C1COCCO1` (centres undefined), the figure is 18.87%; as for `CCC(CO)NCc1ccc(-c2ccc(F)c(Cl)c2)o1.Cl` (centres undefined), 48.48%.
As for `CN(C)CC1(O)CCN(C(=O)Cc2ccc3c(c2)CCCC3)C1` (centres undefined), the figure is 27.93%; as for `CS(=O)(=O)NC[C@]12COC[C@H]1CN(C(=O)C1CC=CC1)C2`, -4.911%; as for `Cc1cc(CNc2cc(Cl)ccc2OCCS(C)(=O)=O)no1`, -0.6634%.
The figure for `CC1Cc2cc(-c3cncn3CC(=O)NC(C)(C)C)ccc2N1C.Cl` (centres undefined) is -2.378%.
`CCOc1ccc(NC(=O)N2CCC(n3cncn3)CC2)cc1Cl`: the “Percent Effect” value was found to be -30.56%.
As for `COc1ccc(N(c2ccc(C)cc2)c2ccc(C(=O)O)s2)cc1`, the figure is 2.836%.
As for `CC(C)CNC(=O)CNC(=O)c1nc(Cc2c(Cl)cccc2Cl)no1`, the figure is 50.66%; as for `Cc1cnn(CC2CN(CCc3ccccn3)CCO2)c1` (centres undefined), -8.826%; as for `CCN(Cc1ccc(C(C)C)cc1)C(=O)c1csc(CN(C)C)n1`, -18.18%.
The figure for `COCC(=O)N1CCCC(C(=O)N(C)CCn2ccnc2C)C1` (centres undefined) is -64.71%; for `Cc1nc(C)c(C(=O)N2CCc3nnc(C4CCCCN4C)n3CC2)o1` (centres undefined) it is 19.3%.
`Cc1noc(C)c1CNCc1nn(-c2ccccc2)c2c1CCC2`: the “Percent Effect” value was found to be -25.17%.
The figure for `Cc1cc(C(=O)Nc2n[nH]c(C3CC3)n2)c2c(C)nn(C)c2n1` is 11.85%; for `Cc1c(C(=O)N2CCC(C(=O)c3nc4ccccc4s3)CC2)cnn1C` it is 60.09%; for `O=C(NCCC1COc2ccccc2O1)c1ccc(N2CC(O)C2)nc1` (centres undefined) it is -14.99%.
As for `Cc1nn(CCCNC(=O)C2CCN(S(C)(=O)=O)CC2)cc1Cl`, the figure is 12.8%.
As for `O=C(N1CCOCC1)N1CCc2ncc(CN3CCCCC3)n2CC1.O=C(O)C(F)(F)F`, the figure is 15.78%; as for `Cc1cc(N(C)C)nc(C2(C)CCCN2C(=O)c2cncnc2C)n1` (centres undefined), -9.352%.
For `COC1(CNC(=O)CCCc2ccccc2)CCSC1` (centres undefined), the “Percent Effect” value is -5.448%.
As for `O=C(CNc1cc(-n2cnnn2)ccc1F)NCc1ccccc1`, the figure is 76.98%.
The figure for `CC1=C(C(=O)N2CCOC(Cc3cccc(C(F)(F)F)c3)C2)OCCO1` (centres undefined) is 22.58%.
